Assay outcomes as filed in PubChem.
TDP1 inh: qHTS Assay for Inhibitors of Tyrosyl-DNA Phosphodiesterase (TDP1); 350,000 tested, 0.28% active; recombinant TDP1, AlphaScreen DNA substrate cleavage; Potency, µM (titrated, usually from 130 µM), inactives show at the top dose activity change, negative = inhibition, most hits filed as inhibitors; Tyrosyl-DNA phosphodiesterase 1 (Homo sapiens), Q9NUW8; AID 485290, 2010; further: potency means the concentration at half of the fitted maximal effect; on the % scale 0 is the no-effect control and ±100 the full control effect; nearly all actives have a fitted effect of over 40% in size
Target sequence (Q9NUW8 whole entry, looked up): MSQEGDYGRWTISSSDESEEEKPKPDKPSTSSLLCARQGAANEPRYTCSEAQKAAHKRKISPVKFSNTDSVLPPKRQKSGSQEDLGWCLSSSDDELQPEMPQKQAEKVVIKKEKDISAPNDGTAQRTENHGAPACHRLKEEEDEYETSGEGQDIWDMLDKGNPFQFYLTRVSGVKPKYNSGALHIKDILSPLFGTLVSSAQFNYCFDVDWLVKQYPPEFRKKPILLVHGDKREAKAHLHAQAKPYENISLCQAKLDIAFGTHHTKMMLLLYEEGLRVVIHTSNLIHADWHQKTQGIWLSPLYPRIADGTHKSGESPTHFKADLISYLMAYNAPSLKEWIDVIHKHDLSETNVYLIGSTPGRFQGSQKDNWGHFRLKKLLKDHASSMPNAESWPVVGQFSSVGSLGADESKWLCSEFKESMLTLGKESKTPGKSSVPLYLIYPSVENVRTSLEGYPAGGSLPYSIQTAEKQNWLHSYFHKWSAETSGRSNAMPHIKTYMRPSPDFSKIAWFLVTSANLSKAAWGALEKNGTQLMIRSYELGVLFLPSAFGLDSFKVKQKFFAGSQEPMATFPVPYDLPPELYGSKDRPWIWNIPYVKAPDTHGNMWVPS
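AlphaScreen read-out: signal falls as enzyme removes the 3' tyrosine-FITC from a 5'-biotinylated DNA oligo (15 nM, 5 min, RT). Enzyme was E. coli-made recombinant Tdp1 at 1 nM, exposed to compound for 15 min beforehand; beads 10 ug/ml, 10 min.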
uPA surface inh: qHTS for Inhibitors of Cell Surface uPA Generation | cell surface uPA generation assay, qHTS | Potency, µM (doses to about 38.3 µM), for the others: at the top dose activity change, negative = inhibition, most hits filed as inhibitors | 330,000 tested, 0.31% active; active means well fitted inhibition curve with a large enough effect; inconclusive means small, poorly fitted or top-dose-only effect; inactive means no such curve, though single readings can be large or run the other way; tested in mouse RAW 264.7 cells; further: potency means the concentration at half of the fitted maximal effect; on the % scale 0 is the no-effect control and ±100 the full control effect; nearly all actives have a fitted effect of over 55% in size
DT40 TDP1 CPT: qHTS for Inhibitors of human tyrosyl-DNA phosphodiesterase 1 (TDP1): qHTS in cells in presence of CPT | chicken DT40 Tdp1-/-;hTDP1 cells + 20 nM CPT, ATP luminescence, 48 h | Potency, µM (doses to about 46.2 µM), for inactives: at the top dose activity change, negative = growth inhibition, hits mostly inhibitors | 420,000 tested, 12% active | AID 686979, 2013; further: potency means the concentration at half of the fitted maximal effect; on the % scale 0 is the no-effect control and ±100 the full control effect; nearly all actives have a fitted effect of over 55% in size
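Chicken DT40 Tdp1-/- cells complemented with human TDP1, 400 cells/well, exposed to compounds plus 20 nM camptothecin for at least 48 h at 37 C; viability read as ATP content by CellTiter-Glo luminescence.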
miR-21 act: qHTS Assay for Modulators of miRNAs and/orActivators of miR-21; HeLa miR-21 FLuc reporter, luciferase, 48 h; Potency, µM (highest dose often 38.3 µM), without a hit: at the top dose activity change, positive = activation, most hits filed as activators; 340,000 tested, under 10 active;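 further: % of control where 0% means no effect; miR-21 action dims this reporter so a rising signal means less miR-21 action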
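HeLa cells stably expressing CMV-driven firefly luciferase with a downstream miR-21 binding sequence, endogenously expressing miR-21, were treated with titrations (up to about 40uM final) for 48 hours at 37 degree Celsius. Luciferase luminescence was read after lysis.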
TDP1 cell noCPT: qHTS for Inhibitors of human tyrosyl-DNA phosphodiesterase 1 (TDP1): qHTS in cells in absence of CPT; DT40 Tdp1-/- hTDP1 cells, no CPT, ATP luminescence, 48 h; Potency, µM (doses to about 46.2 µM), for inactives: at the highest dose activity change, negative = growth inhibition, actives largely listed as inhibitors; 420,000 tested, 15% active; AID 686978, 2013; further: potency means the concentration at half of the fitted maximal effect; on the % scale 0 is the no-effect control and ±100 the full control effect; nearly all actives have a fitted effect of over 55% in size
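Chicken DT40 Tdp1-/- cells complemented with human TDP1, screened without camptothecin (DMSO vehicle only), 400 cells/well. Compounds pin-transferred, cells incubated at 37 °C for at least 48 hr. Growth read as ATP-dependent luminescence (CellTiter-Glo, 30 min at RT).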
The depositor's hits bear a star; u = inconclusive; x = no result shown; [ ] = dose if it differs, or a comment. An excerpt weighted towards active compounds, which were near 16% of everything screened. Unless noted, the call rests on the fitted dose curve; in most records, active means well fitted curve in the direction sought with a large enough effect; inconclusive means small, poorly fitted or top-dose-only effect, or another doubt; inactive means no such curve, though single readings can be large; an effect the other way counts as inactive or inconclusive.

SMILES	TDP1 inh	uPA surface inh	DT40 TDP1 CPT	miR-21 act	TDP1 cell noCPT
CC[n+]1c(/C=C(\C)SC)sc2ccccc21	0%	-14%	9.2µM*	6%	8.2µM*
COC(=O)C1=C(C)N(Cc2ccccc2)C(=NCCCCO)N[C@H]1c1cccc(C(F)(F)F)c1	0%	-15%	23µM*	0%	u
CCN(c1ccccc1)S(=O)(=O)c1ccc(N2CCN(c3ccc(OC)cc3)CC2)nc1	0%	-2%	12µM*	x	u
O=C(Cc1csc2ccccc12)NCc1cccc(Br)c1	-3%	x	16µM*	-6%	21µM*
Cc1cccc(OCC(=O)Nc2ccc(-c3nc4cc(C)ccc4o3)c(O)c2)c1	-2%[12.3 µM]	x	15µM*	-54%	u
CC(=O)c1ccccc1OCc1ccc(S(=O)(=O)Cc2ccccc2)cc1	x	-39%	26µM*	16%	21µM*
COc1ccccc1NNC(=O)C(O)(c1ccccc1OC)c1ccccc1OC	0%	1%	18µM*	-11%	23µM*
CN1CCN(c2ccc(S(=O)(=O)N3CCOCC3)cc2NC(=O)CC(C)(C)C)CC1	1%	-2%	u	x	3%
COc1ccc(-c2c(-c3cc(OC)cc(OC)c3)n(C)c3ccc(-c4ccc5[nH]ccc5c4)cc23)cc1	3%	-2%	-19%	x	-13%
CC(C)c1ccccc1NC(=O)COC(=O)/C=C/c1cccc([N+](=O)[O-])c1	4%	16%	u	-5%	u
COc1ccc(Cn2c(C3CC3)nc3ccc(NC(=O)C4CC4)cc3c2=O)cc1	7%	-5%	-24%	-72%	u
COc1cc(OC)cc(Oc2ccc(S(=O)(=O)N3CCCCC3)cc2[N+](=O)[O-])c1	9%	5%	u	2%	u
O=[N+]([O-])c1ccc(/C=N/NC(=S)Nc2ccc(Cl)cc2Cl)s1	4%	u	5.8µM*	0%	5.2µM*
C=CCn1c(=NC(=O)c2ccccc2[N+](=O)[O-])sc2cc(S(C)(=O)=O)ccc21	3%	0%	16µM*	-32%	21µM*
COc1ccccc1CC(=N)N1C[C@@H]2C(=O)CCC(c3ccccc3)(c3ccccc3)[C@@H]2C1	18%[56.1 µM]	x	12µM*	x	21µM*
COc1ccc(CC(O)CC2c3c(cc4c(c3OC)OCO4)CCN2C)cc1 (configuration not stated)	x	-14%	-14%	5%	u
CCOc1ccc(-c2cccc(NS(=O)(=O)c3ccc(C)s3)c2)nn1	4%	x	23µM*	-8%	u
O=C(Cn1c(=O)c2c(ncn2Cc2ccccc2)n(Cc2ccccc2)c1=O)NC1CC1	1%	x	-10%	-4%	-25%
Cc1cc(/C=N/n2cnnc2)c(C)n1-c1ccc(OCc2ccc(Cl)cc2Cl)cc1	10%	-9%	7.3µM*	30%	5.8µM*
Cc1cc(C)cc(NC(=O)c2oc3ccccc3c2COc2ccccc2)c1	-6%	-5%	u	0%	21µM*
CCOc1ccccc1NC(=O)Cn1cc(C(=O)c2ccc(Cl)cc2)c(=O)c2ccc(C)nc21	6%	x	u	-2%	15µM*
CN(C)S(=O)(=O)c1ccc2nc(NC(=O)c3cccnc3)sc2c1	-1%	-6%	-21%	-31%	-11%
CCc1ccc(NC(=O)CN2C(=O)C3(SCC(=O)N3c3ccccc3)c3ccccc32)cc1 (configuration not stated)	0%	x	21µM*	-1%	u
CC(C)n1ncc2c(C(=O)NCCOc3ccccc3F)cc(C3CC3)nc21	-4%	3%	12µM*	x	3.3µM*
O=C(CC1SC(=Nc2ccccc2)N(CCCO)C1=O)Nc1ccc(Cl)cc1 (configuration not stated)	3%	19%	-22%	20%	-23%
SMILES	TDP1 inh	uPA surface inh	DT40 TDP1 CPT	miR-21 act	TDP1 cell noCPT
CCN(CC)CCn1c(NCc2ccc3c(c2)OCO3)nc2ccccc21	3%	-16%	13µM*	-14%	16µM*
C[C@@H](CSc1ccc(Br)cc1)CN1CC[C@H](C(C)(C)C)CCC1=O	-10%	6%	u	x	u
COC(=O)C1=C(C)N(CCCC(=O)O)C(=O)NC1c1ccccc1OS(=O)(=O)c1ccccc1[N+](=O)[O-] (configuration not stated)	x	17%	-9%	x	1%
O=C(O)c1cccc(NC(=S)NC(=O)c2ccc(-c3ccc(Cl)cc3)o2)c1	x	4%	7%	-12%	1%
CC(C)c1ccc(CC(=O)N2CCC2(C)C(=O)NCC(C)(C)C)cc1 (configuration not stated)	x	x	u	x	23µM*
CCCCCCN1C[C@@H](O)[C@H](n2cc(-c3ccc(F)cc3)nn2)C[C@@H]1c1ccc(OC)cc1	x	x	2%	x	u
COc1ccc(CNC(=O)CC23CC4CC(CC(C4)C2)C3)cc1OC	x	-1%	u	-28%	-24%
C/C(=N\NC(=O)C(=O)Nc1c(C)n(C)n(-c2ccccc2)c1=O)c1ccc(Cl)s1	x	-6%	2%	3%	-10%
CN(CCc1cnn(C)c1)Cc1nc(Cc2ccccc2)no1	5%	1%	6%	-2%	-14%
C/C(=N\NC(=O)c1cccc(S(=O)(=O)N2CCOCC2)c1)c1ccc(OCC(=O)N(C)C)cc1	0%	-2%	13%	x	5%
Oc1cccc(Nc2ncnc3c2oc2ccccc23)c1	x	-11%	12µM*	-105%	u
O=C1C2CC=CCC2C(=O)N1Cc1ccccc1 (configuration not stated)	-1%	6%	0%	-2%	-10%
Clc1ccc2nc(C3CCN(Cc4nnnn4C4CCCCC4)CC3)[nH]c2c1	-1%	-1%	u	20%	u
CC(=O)O[C@H]1[C@H](O)[C@H](Oc2c(O)c(C)c3c4c2[C@@H](C)CC[C@@H]4[C@@H](C)C[C@H]3C=C(C)C)O[C@@H](C)[C@H]1O	7%	8%	u	x	18µM*
CCc1ccc(NC(=O)Cn2c3[n+](c4c(F)c(F)ccc42)CCCCC3)cc1	7%	-3%	2.6µM*	13%	5.8µM*
Cn1c(-c2ccc3c(c2)OCO3)cnc1NCc1ccccc1	0%	x	21µM*	-21%	u
Cc1cccnc1C(NC(=O)C1CCN(Cc2ccc3ccccc3n2)CC1)c1ccc(Cl)cc1 (configuration not stated)	x	x	u	x	16µM*
CN(C)S(=O)(=O)c1cccc(NC(=O)c2ccccc2OCc2ccc(F)cc2)c1	x	x	15µM*	1%	u
O=C(Nc1ccc(CN2CCOCC2)cc1)c1ccc(Br)o1	x	-5%	21%	-46%	-16%
